Compounds without any hit were thinned out: in the full panel of roughly 83,000, 20% have a hit.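 Compound tested at a single concentration for 48 hours in 96-well plates; a percent growth value below 10 was scored as active.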 Active and inactive are the calls of the source.
The compounds below were run on HL-60(TB) leukemia (assay: NCI-60 one-dose screen, 48 h (100 = growth as untreated, 0 = no growth, -100 = all killed)). Settings: 10 µM unless noted.
With `O=C(CNC1CCCCC1)Nc1ccc(-c2nc3ccccc3s2)cc1` the growth was 66.8% (inactive). In the case of `Fc1ccc(NC(=S)c2ccccc2)cc1`, the growth is reported as 102% (inactive). `COc1cc(/C=C/C(=O)c2c(C)[n+]([O-])c3ccccc3[n+]2[O-])ccc1O` was tested, and the growth was 102% (inactive).

Reference: PubChem BioAssay (NCI)
